# According to PubChem BioAssay AID540333 (Southern Research Specialized Biocontainment Screening …, 2011):
# Out of some 10,000 compounds screened, about 320 (3.2%) were called active. No stated cut-off is given here; in the data, active means CPE inhibition mostly above about 9.1% (no sharp cut-off); inactive means mostly below about 7.2%. What follows is part of a selection rich in actives, with near analogues and random picks from the rest.
# Assay: antivirals protecting cells from dengue CPE – CPE readout, HTS (AID 540333)
# Details: Dengue virus CPE inhibition in host cells, at 20 µM; stronger effect = higher value
row,Structure (SMILES),CPE inhibition
1,CCn1cc([N+](=O)[O-])c(C(=O)N2N=C(c3ccc(O)c(OC)c3)CC2c2ccccc2O)n1 (centres undefined),2.17% (inactive)
2,CCN(Cc1ccccc1)c1ccc(/C=N/NC(=S)NC(C)C)cc1,30.1% (active)
3,O=C(N/N=C/c1ccc(-c2ccccc2[N+](=O)[O-])o1)[C@H]1C[C@@H]1c1ccccc1,inactive
4,CCN(CC)S(=O)(=O)c1cccc(NC(=O)CCSc2ccc(Cl)cc2)c1,11% (active)
5,COc1ccccc1NC(=S)N1CCN(C/C=C/c2ccccc2)CC1,0.46% (inactive)
6,CN(CC(=O)Nc1ccccc1Cl)C(=O)CSc1nc2ccccc2s1,inactive
7,N#CC1=C(N)Oc2cc(O)c(C=Nc3ccccc3)cc2C1c1ccccc1 (centres undefined),5.12% (inactive)
8,CCNC(=O)c1cc(Cl)ccc1OC,0.845% (inactive)
9,Cc1ccc(-n2c(SCC(N)=O)nc(O)cc2=O)cc1,1.35% (inactive)
10,Cc1ccc(C)n1-c1ccc(NC(=O)c2ccccc2)cc1,inactive
11,Cc1ccc(S(=O)(=O)NNC(=S)NC(=O)c2ccc([N+](=O)[O-])cc2)cc1,inactive
12,COc1ccc([C@H]2CC(=O)C=C(/C=C/c3ccccc3)C2)cc1OC,0.185% (inactive)
13,O=C(CCSCCc1ccccn1)Nc1c(F)c(F)c(F)c(F)c1F,inactive
14,O=C(Nc1ccc(F)cc1)C(c1ccccc1)N1CCN(S(=O)(=O)c2ccc3ccccc3c2)CC1 (centres undefined),2% (inactive)
15,CC(=O)c1ccc(NC(=O)c2cc(Cl)sc2Cl)cc1,0.185% (inactive)
16,COc1cc(/C=C2\C(=O)N(c3ccccc3)N=C2C)ccc1Oc1ccc([N+](=O)[O-])cc1[N+](=O)[O-],12.3% (active)
17,O=C1[C@@H]2[C@@H]3C[C@@H]([C@H]4ON=C(c5ccc(Cl)cc5)[C@@H]34)[C@@H]2C(=O)N1c1ccc2c(c1)OCO2,inactive
18,O=C(Nc1cccc(-c2cn3ccccc3n2)c1)c1cccs1,0.18% (inactive)
19,COc1ccc(C2CC(c3ccccc3)=NN2C(=O)COC(=O)C2CC2)cc1 (centres undefined),1.49% (inactive)
20,CCOC(=O)[C@@H]1[C@H]2COc3ccccc3[C@H]2N2C(=O)N(c3cccc(Cl)c3)C(=O)[C@]12C,0.045% (inactive)
21,CC(C)(C)c1ccc(OCC(=O)N/N=C/c2ccc(N3CCOCC3)cc2)cc1,1.86% (inactive)
22,CCOc1ccc(N2C(=O)/C(=C/c3ccco3)N(C)C2=S)cc1,3.13% (inactive)
23,CSc1nc(N2CCOCC2)nc2ccc(C)cc12,11.8% (active)
24,O=C(NC(=S)Nc1nc2c(s1)CCCC2)c1ccc(C(=O)c2ccccc2)cc1,11.3% (active)
25,COCCNC(=S)N/N=C(\C)c1ccccc1OC,0.125% (inactive)
26,CC(C)C(=O)NC(=S)Nc1ccc(S(=O)(=O)N2CCCC2)cc1,inactive
27,O=C1S/C(=C/c2ccccc2)C(=O)N1CC(O)Cn1c2ccccc2c2ccccc21 (centres undefined),16.2% (active)

row,Structure (SMILES),CPE inhibition
1,COc1ccc(C(=O)NCC(=O)OCC(=O)N2CCN(S(=O)(=O)c3ccccc3)CC2)cc1,inactive
2,CC1=C(C#N)C(c2ccccc2)C2=C(N1)c1ccccc1C2=O (centres undefined),1.29% (inactive)
3,O=C1C2C3C=CC(c4ccccc4)(C2C(=O)N1c1cccc(Cl)c1)C1C(=O)N(c2cccc(Cl)c2)C(=O)C31 (centres undefined),25.2% (active)
4,Cc1ccc(NC(=O)c2ccc(NCCN)c([N+](=O)[O-])c2)cc1,3.98% (inactive)
5,CC(=O)Nc1ccc(OCC(=O)NCCc2ccc(Cl)cc2)cc1,inactive
6,Cc1ccc(S(=O)(=O)N2CCN(C(C(=O)Nc3ccc(F)cc3)c3ccccc3)CC2)cc1 (centres undefined),1.1% (inactive)
7,COc1ccc([C@@H]2[C@@H]3C(=O)N(C(C)(C)C)C(=O)[C@@H]3[C@]3(C)C(=O)N(c4cccc(Cl)c4)C(=O)N23)cc1,0.865% (inactive)
8,Cc1ccccc1-c1ccc(C(=O)NCc2ccccc2)o1,inactive
9,Cc1c(Cl)cccc1Nc1nc(N)nc(CSc2nc3ccccc3s2)n1,10.3% (active)
10,Cc1ccc(S(=O)(=O)Nc2cc(=O)[nH]c(SCc3ccccc3Cl)n2)cc1,inactive
11,CCNC(=S)N1CCN(CC(=O)Nc2ccc(Br)cc2)CC1,2.06% (inactive)
12,CC(C)(C)c1ccc(C(=O)NCc2nnc(SCC(=O)N3CCCc4ccccc43)n2-c2ccccc2)cc1,5.59% (inactive)
13,COc1ccc(CC(=O)NNc2ncnc3c2cnn3C)cc1,inactive
14,O=C(NC(Cc1c[nH]c2ccccc12)C(=O)OCC(=O)c1cccc2ccccc12)c1cccs1 (centres undefined),inactive
15,CCOC(=O)c1c(NC(=O)CN2C(=O)NC3(CCCCC3)C2=O)sc(C)c1-c1ccc(C)cc1,9.96% (inactive)
16,Clc1ccc2nc(-c3ccncc3)cc(-c3ccccc3)c2c1,2.25% (inactive)
17,CCOC(=O)c1sc(N/N=C/c2ccccc2)nc1C,0.925% (inactive)
18,O=C(O)c1cccc2c1C(=O)c1ccc(-c3ccc(F)cc3F)cc1S2(=O)=O,1.88% (inactive)
19,NNC(=O)CNC(c1ccccc1)c1cc(Br)ccc1NC(=O)c1cccc(Cl)c1 (centres undefined),0.305% (inactive)
20,COc1ccc2[nH]c(O)c(N=NC(=N)N)c2c1,0.45% (inactive)
21,CCCn1c(SCC(=O)N2N=C3/C(=C/c4ccc(OC)cc4)CCCC3C2c2ccc(OC)cc2)n[nH]c1=O (centres undefined),10.2% (active)
22,CN(Cc1ccccc1)c1nc(CN2CCOCC2)nc2scc(-c3ccccc3)c12,1.83% (inactive)
23,Cc1ccc(N2C(=O)[C@@H]3C(C(=O)C(c4ccccc4)c4ccccc4)=NN[C@@H]3C2=O)cc1,0.425% (inactive)
24,COC(=O)Cc1ccc(NC(=S)N2CCN(c3cccc(O)c3)CC2)cc1,0.105% (inactive)
25,COc1ccc(Cl)cc1NC(=O)CNc1ccccc1F,0.95% (inactive)
26,Cc1cc(C)nc(NC(=NCCc2c[nH]c3ccccc23)NC(=O)Nc2ccc(Cl)cc2)n1,4.91% (inactive)
27,COc1cc2c(cc1OC)CN(C(=S)Nc1c(C)cccc1C)CC2,inactive
